Laboratory results reported in ChEMBL document CHEMBL1157539, “Thousands of chemical starting points for antimalarial lead identification” (Nature, 2010).

test system: Plasmodium falciparum; experiment: GSK_TCMDC: Inhibition of Plasmodium falciparum 3D7 in whole red blood cells, using parasite LDH activity as an index of growth. Test compounds present at 2uM; assay type: functional

SMILES | Inhibition [%]
CC(=O)Nc1cc(C(=O)Nc2ccc(C3=NCCN3)cc2)ccc1C(=O)Nc1ccc(C2=NCCN2)cc1.Cl | 96
CC(C)(C)c1cc2cc(Nc3ccnc4cc(-c5nccs5)ccc34)ccc2[nH]1.Cl | 100
COc1ccc2ncc(C#N)c(CCN3CCC(NCc4cnc5c(c4)OCCO5)CC3)c2n1.Cl | 91
O=C(Nc1cccnc1)c1cc(C(=O)Nc2cccnc2)cc([N+](=O)[O-])c1 | 100
CC(OC(=O)c1ccc(C(=O)NCC2CC2)cc1)C(C)(C)C (stereo not drawn) | 93
CN1CC[C@@H](Oc2cc(NC(=O)Nc3ccccc3Br)ccc2Cl)C1 | 100
Cc1nc2ccccc2n1C1CC2CCC(C1)N2CCCC1(c2ccccc2)CCN(C(=O)OCc2ccccc2)CC1.O=CO (stereo not drawn) | 90
C=CCC(CC=C)N1C(=O)C(c2ccccc2)(c2ccccc2)N=C1N.O=CO | 98
Cc1cc(Cl)c(S(=O)(=O)N(C)c2ccccc2)cc1OCC(=O)NC1CCCCC1 | 99
CC(C)C[C@@H](NC(=O)NC1CCC(CCN2C3CCC2CC(OC(=O)C(CO)c2ccccc2)C3)CC1)C(O)(c1ccccc1)c1ccccc1 (stereo partly drawn) | 95
CCc1cn2c3c(cc(C(=O)N[C@@H](Cc4cccc(F)c4)[C@H](O)CNC4CCOCC4)cc13)N(C)S(=O)(=O)CC2.O=CO | 97
CCN(CCCN1CCCCC1)c1cc(C)nc(Nc2cc(C)ccc2C)n1.O=C(O)C(F)(F)F | 93
Cl.Cl.N=C(N)Nc1ccc(Cc2ccc(NC(=N)N)cc2)cc1 | 93
